Wnt act: activates Wnt/beta-catenin signaling in a reporter cell assay; activation, % at 9.35 µM; hit rate 1.2% among 300,000; AID 743398; activator, plate reader; in the data active means activation above about 30%, passing the limit was not always enough;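 further: 0% = neutral control wells and 100% = positive control wells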
MITF TRPM1 HTS: activators of MITF-driven TRPM1 promoter activity in SK-MEL-5 cells. AID 588334. SK-MEL-5 TRPM1-promoter luciferase, 24 h; % of positive control, neutral wells = 0. hit rate 0.75% among 300,000. activation, % at 12.5 µM;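 active means mean activation of at least 80% with every replicate also reaching 80%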;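 further: 0% = neutral control wells and 100% = parthenolide positive control wells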
N-glyco inh: N-linked glycosylation inhibition. D54 ERlucT glycosylation luciferase reporter, 24 h; percent of 100 nM tunicamycin response. reporter increase, % at 12.5 µM. hit rate 0.23% among 360,000;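 active means mean luciferase reporter signal, scaled so untreated is 0 and the glycosylation-blocking control 100, at or above a set limit in every replicate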;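 further: luciferase carries N-glycosylation sites so blocking glycosylation raises the light; 0% = median of neutral control wells and 100% = median of 100 nM tunicamycin wells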
TRPM1 prom inh: reduces MITF-dependent TRPM1 promoter luciferase signal | SK-MEL-5 TRPM1 promoter luciferase, 24 h | inhibition, % at 12.5 µM | AID 488899 | hit rate 0.83% among 330,000;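 active means mean inhibition across replicates of 60% or more, whatever share of single replicates reaches that level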
NSD2 inh: blocks human histone methyltransferase NSD2; AID 743445; O96028; NSD2 peptide methylation, AlphaScreen, 120 min; inhibition, % at 12.5 µM; hit rate 0.54% among 310,000; in the data active means inhibition above about 50%
Target sequence (O96028 whole entry, looked up): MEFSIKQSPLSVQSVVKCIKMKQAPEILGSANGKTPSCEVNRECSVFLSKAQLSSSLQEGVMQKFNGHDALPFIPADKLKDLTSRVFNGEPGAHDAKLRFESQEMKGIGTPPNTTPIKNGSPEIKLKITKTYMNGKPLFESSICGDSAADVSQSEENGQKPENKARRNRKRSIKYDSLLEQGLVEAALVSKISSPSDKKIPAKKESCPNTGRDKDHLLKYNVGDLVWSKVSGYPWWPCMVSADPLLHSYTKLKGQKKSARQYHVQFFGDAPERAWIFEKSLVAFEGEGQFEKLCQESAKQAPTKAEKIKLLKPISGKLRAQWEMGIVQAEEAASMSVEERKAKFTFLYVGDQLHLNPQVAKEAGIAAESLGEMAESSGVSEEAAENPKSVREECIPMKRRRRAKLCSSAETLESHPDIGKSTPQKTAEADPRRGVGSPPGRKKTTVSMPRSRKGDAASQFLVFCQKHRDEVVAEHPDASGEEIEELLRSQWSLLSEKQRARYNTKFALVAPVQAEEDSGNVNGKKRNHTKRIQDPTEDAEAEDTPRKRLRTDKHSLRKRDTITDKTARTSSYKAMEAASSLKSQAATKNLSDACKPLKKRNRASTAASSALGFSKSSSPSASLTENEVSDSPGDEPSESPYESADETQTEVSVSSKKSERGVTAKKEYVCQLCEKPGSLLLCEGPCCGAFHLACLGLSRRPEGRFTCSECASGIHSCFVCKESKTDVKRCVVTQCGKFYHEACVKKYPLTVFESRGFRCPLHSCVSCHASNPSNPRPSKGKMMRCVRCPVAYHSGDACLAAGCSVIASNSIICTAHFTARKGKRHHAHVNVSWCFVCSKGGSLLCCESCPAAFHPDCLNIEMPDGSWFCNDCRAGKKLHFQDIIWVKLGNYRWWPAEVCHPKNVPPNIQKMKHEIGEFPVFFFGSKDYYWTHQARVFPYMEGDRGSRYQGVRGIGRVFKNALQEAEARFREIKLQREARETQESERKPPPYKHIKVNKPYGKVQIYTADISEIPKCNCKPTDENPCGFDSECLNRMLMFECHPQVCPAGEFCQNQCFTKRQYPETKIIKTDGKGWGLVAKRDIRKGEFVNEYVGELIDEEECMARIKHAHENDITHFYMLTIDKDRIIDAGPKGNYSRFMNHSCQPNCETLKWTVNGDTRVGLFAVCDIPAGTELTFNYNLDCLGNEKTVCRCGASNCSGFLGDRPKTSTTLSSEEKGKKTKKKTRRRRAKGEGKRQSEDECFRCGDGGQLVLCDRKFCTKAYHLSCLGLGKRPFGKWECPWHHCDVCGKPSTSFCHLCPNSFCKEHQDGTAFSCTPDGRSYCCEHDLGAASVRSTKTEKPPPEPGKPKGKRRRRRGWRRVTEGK
PfHsp90 yeast 2: inhibits growth of yeast expressing Plasmodium falciparum Hsp90; S. cerevisiae expressing PfHsp90, BacTiter-Glo ATP, 48 h; yeast lacking PDR1 and PDR3 efflux regulators; inhibition, % at 9.4 µM; hit rate 0.32% among 310,000;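 active means every replicate shows inhibition above about 80%, whatever the replicate mean, limit read from the data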;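 further: 0% = DMSO neutral controls and 100% = 20 µM radicicol positive controls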
An asterisk follows results filed as active; ? = inconclusive; nt = not tested or not shown. This is a sample that favours compounds with a hit; in the whole collection about 2.9% have one here.

SMILES | Wnt act | MITF TRPM1 HTS | N-glyco inh | TRPM1 prom inh | NSD2 inh | PfHsp90 yeast 2
O=C(C1CCCN(S(=O)(=O)c2ccc(F)cc2)C1)N1CCN(Cc2ccccc2)CC1 (stereo not given) | nt | nt | nt | nt | 3 | nt
Cc1cc(C)cc(OCC(=O)OCC(=O)c2cc(C)n(C3CC3)c2C)c1 | -1 | -1 | 1 | 5 | 0 | -6
CCNC(=O)N(C)[C@H]1C[C@H]2c3[nH]c4c(-c5ccc6c(c5)OCO6)cccc4c3CCN2C(=O)[C@H]1[C@H](C)O | -1 | nt | nt | nt | nt | nt
CC(=O)/C(N=Nc1c(C)n(C)n(-c2ccccc2)c1=O)=C(\C)O | 0 | -3 | 1 | 4 | -7 | -28
Cc1ccc(S(=O)(=O)Nc2cccc3ncccc23)s1 | nt | -99 | -15 | 100* | nt | -114
COc1ccc(C2=NN3C(C2)c2ccccc2OC3c2cccs2)cc1 (stereo not given) | 49* | 57 | -5 | -69 | nt | -1
O=C(OCCO)c1c(-c2ccccc2)oc2c1C(OCCO)CCC2 (stereo not given) | 2 | nt | nt | nt | nt | nt
COc1ccc(C2NN=C(c3ccc(C)cc3)S2)cc1OC (stereo not given) | 41* | 57 | -7 | -67 | -1 | 25
COc1ccccc1Nc1ncnc2c1cnn2-c1cccc(C)c1 | 35* | nt | 0 | -33 | -2 | 39
O=C1c2ccccc2C(=O)C1c1ccnc2ccccc12 | 43* | -35 | -12 | 36 | -14 | 9
C=CCn1c(SCC(=O)c2ccc(O)c(O)c2)nnc1-c1ccccc1OC | -3 | 5 | -4 | -7 | nt | -7
C/C=C(/C)C(=O)OC1CC(C)(C)C[C@H]2C3=CC[C@@H]4[C@@]5(C)CCC(O[C@@H]6O[C@@H](C(=O)O)[C@@H](O)C(O[C@@H]7OC[C@H](O)[C@@H](O)[C@@H]7O[C@@H]7OC(CO)C(O)[C@@H](O)[C@@H]7O)C6O[C@@H]6OC(CO)C(O)C(O)C6O)[C@@](C)(CO)[C@@H]5CC[C@]4(C)[C@]3(C)CC(O)[C@@]12CO (stereo not given in full) | nt | -53 | 11 | 53 | nt | -14
c1ccc(CSCc2cn3ccsc3n2)cc1 | nt | 84* | 2 | -89 | 2 | 6
O=C(Nc1nc(-c2ccccn2)cs1)c1ccc(-c2ccccc2F)o1 | 5 | 13 | 4 | -12 | -2 | 96*
C=CCn1c(NC(=O)c2ccc(C)cc2)nc2ccccc21 | 9 | nt | 7 | -17 | 3 | 22
Cc1cc(C2=NNC(=NC3CC3)SC2)c(C)n1-c1ccccc1 | -32 | -99 | -18 | 100* | 1 | 8
O=C(Nc1cccc(-c2ccc(N3CCOCC3)nn2)c1)c1ccc([N+](=O)[O-])cc1 | 31* | 99* | -6 | -102 | 0 | nt
O=C(/C=C/c1ccc2c(c1)OCO2)c1ccc(O)cc1O | ? | 64 | 8 | -61 | 8 | nt
CC(NC(=O)c1cc(COc2ccccc2)on1)c1nccs1 (stereo not given) | 29 | 97* | -8 | -96 | -3 | 15
Cc1ccc(Cl)cc1N1CCN(C(=O)c2cc3c(=O)[nH]c4ccccc4c3n2C)CC1 | -1 | -65 | -4 | 64* | -3 | -8
O=c1ncn(-c2cccc(Cl)c2)c2ccccc12 | 44* | 1 | 0 | -3 | 20 | 13
O=C(COc1ccc(Cl)cc1)NC1=NN(c2ccccc2)C(=O)C1 | nt | -9 | 0 | 12 | 11 | 125*
CCCCN1/C(=C/c2ccc3ccccc3[n+]2CC)Sc2ccccc21 | nt | -68 | 14 | 69* | 26 | -8
CCOc1cc(C(=O)O/N=C(\N)c2ccccn2)cc(OCC)c1OCC | 1 | -3 | 8 | 1 | -4 | -17
CN1CCN(C(c2ccc(C(F)(F)F)cc2)c2cc(Cl)c3cccnc3c2O)CC1 (stereo not given) | 18 | nt | nt | nt | 0 | nt
SMILES | Wnt act | MITF TRPM1 HTS | N-glyco inh | TRPM1 prom inh | NSD2 inh | PfHsp90 yeast 2
NC(=O)c1c(NC(=O)c2ccncc2)sc2c1CCCCCC2 | 4 | nt | 0 | -10 | 1 | -14
Cc1ccc(C#CC[N+]2(CC#Cc3ccc(C)cc3)CCCCC2)cc1 | nt | -70 | 16 | 70* | 7 | 20
COc1ccc(C(=O)NCC2CCN(C(=O)C(=O)c3cccs3)CC2)c(OC)c1 | 0 | nt | nt | nt | 7 | nt
O=c1cc(-c2ccccc2)oc2cccc(O)c12 | -1 | 21 | 0 | -21 | nt | -9
OCC[C@@H]1C[C@@H](O)[C@H](O)[C@@]2(CCCc3ccccc3O2)O1 | -3 | -1 | 2 | 4 | nt | -20
CC1CCC(C(C)C)C(OC(=O)COC(=O)c2ccc(=O)[nH]c2)C1 (stereo not given) | -3 | 4 | 1 | -1 | 0 | -19
CCOC(=O)c1ccc(N)cc1 | 0 | 15 | -1 | -15 | nt | 5
Cc1nn(C(C)(C)C)c(C)c1/C=N/OC(=O)Nc1ccc(Cl)cc1 | -22 | nt | -19 | 79* | 0 | 8
BrC(=C\c1ccccc1)/C=N/Nc1nc2ccccc2[nH]1 | 33* | 30 | 3 | -35 | -4 | 31
CC(Oc1cccc(Br)c1)C(=O)NNC(=O)c1ccccn1 (stereo not given) | nt | -81 | -1 | 82* | -2 | -12
Cc1cc(C2=NNC(=NC3CC3)SC2)c(C)n1Cc1ccco1 | nt | -89 | -9 | 91* | 0 | 7
COCC(=O)NCC1CCN(C(=O)C(=O)c2cccs2)CC1 | 4 | nt | nt | nt | nt | nt
O=C(CCl)N1N=C(c2ccco2)CC1c1cccs1 (stereo not given) | nt | -73 | 2 | 74* | nt | 19
O=C(NCc1ccccc1)[C@@H]1CCCN1C(=O)[C@H]1CCCN1C(=O)c1ccc(F)cc1 | 3 | nt | nt | nt | nt | nt
CCCCCc1cc(=O)oc2c(C(CCN3CCCC3)c3ccc(N(C)C)cc3)c(OC)cc(OC)c12 (stereo not given) | -11 | -78 | -9 | 79* | nt | -15
Nc1ccc2c(c1)C(=NO)c1ccccc1-2 | -2 | 50 | -2 | -44 | 9 | -6
O=C1c2ccccc2C(=O)c2[nH]cnc21 | 2 | -39 | 17 | 43 | 0 | -9
Cc1ccc(NC(=O)c2ccc(OC(=O)c3ccco3)cc2)cc1 | 20 | 121* | -2 | -113 | 0 | -2
CC(C)C[C@H](NC(=O)c1nccs1)C(=O)N1CCC[C@H]1C(=O)NCc1ccccc1 | 0 | nt | nt | nt | nt | nt
Cc1onc(C(=O)N2CCN(C(c3ccc(F)cc3)c3ccc(F)cc3)CC2)c1[N+](=O)[O-] | nt | nt | nt | nt | -2 | nt
C=CCNC(=O)CC(=O)N/N=C/c1ccc(C(=O)OC)cc1 | nt | -3 | 1 | 1 | 0 | nt
CCCOc1ccc(F)cc1-c1cc(C(=O)Nc2ccc(C(C)C)cc2)[nH]n1 | -4 | nt | 55* | nt | 7 | nt
